Source: PubChem BioAssay (NCATS)
Records with an inconclusive call do not appear. Active and inactive are the calls of the source. Unless noted, calls come from the whole dose curve; as a rule, active = well fitted curve in the direction sought with a large enough effect; inconclusive = small, poorly fitted or top-dose-only effect, or another doubt; inactive = no such curve, though single readings can be large; an effect the other way counts as inactive or inconclusive.

Columns and labels:
[1] = HTS Assay for Allosteric Antagonists of the Human D2 Dopamine Receptor: Hit Validation in HTRF (AID 624455);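 note: stable D1 dopamine receptor cell line scored for blocking the D1 response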
Outline: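 Hits were examined in an HTRF assay using cells stably expressing the D1 dopamine receptor, scoring inhibition of the D1-mediated response. The preceding primary screen tracked calcium flux after an EC80 dopamine addition in force-coupled, inducible Hek293 Trex D2 cells.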

[2] = target: Arylsulfatase A (Homo sapiens) (UniProt P15289); assay: qHTS screen for enhancers of Arylsulfatase A (ASA1): LOPAC Validation Assay (AID 720538)
Chain of Arylsulfatase A (Homo sapiens) (P15289 whole entry, looked up): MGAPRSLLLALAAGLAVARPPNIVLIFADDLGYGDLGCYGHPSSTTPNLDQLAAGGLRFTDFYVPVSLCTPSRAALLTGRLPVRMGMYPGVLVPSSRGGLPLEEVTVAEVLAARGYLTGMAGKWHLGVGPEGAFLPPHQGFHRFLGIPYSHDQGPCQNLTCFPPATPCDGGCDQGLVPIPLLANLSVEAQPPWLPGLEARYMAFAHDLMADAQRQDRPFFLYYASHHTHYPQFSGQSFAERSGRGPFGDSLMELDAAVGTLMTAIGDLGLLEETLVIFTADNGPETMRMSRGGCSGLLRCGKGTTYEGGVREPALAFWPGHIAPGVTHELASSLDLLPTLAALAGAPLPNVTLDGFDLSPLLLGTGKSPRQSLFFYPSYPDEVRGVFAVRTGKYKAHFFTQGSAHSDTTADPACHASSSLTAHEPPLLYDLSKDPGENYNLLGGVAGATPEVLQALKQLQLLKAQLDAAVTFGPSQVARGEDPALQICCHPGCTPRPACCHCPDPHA
Outline: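 SV40-transformed skin fibroblasts from an MLD patient (ASA-I179S) were treated with compounds for 48h at 37 degree C, then lysed with 0.5mM pNCS final substrate for 14h at room temperature; NaOH stop, fluorescence read (Ex=525 nm; Em=598 nm).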

[3] = qHTS for compounds that reverse cellular toxicity of Amyloid beta (A-beta) peptide in yeast: LOPAC Validation Assay (AID 720559)
Outline: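 Yeast cells expressing toxic A-beta were combined with pinned compounds in growth medium and incubated 48 hr at 30 C. Growth was read as absorbance at 600 nm and normalized to DMSO and to an equimolar FeCl3/clioquinol positive control.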

[4] = qHTS for Activators of Parkin Expression: LOPAC Validation Assay (NLuc Reporter) (AID 720572)
Outline: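 Parkin promoter-driven FLuc/NLuc neuronal reporter cells; 24 h plating, 7-pt dose response, 24 h at 37 C/5% CO2; FLuc then NanoLuc reagent, 10 min each, luminescence; DMSO/positive control normalized.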

[5] = qHTS for Activators of Parkin Expression: LOPAC Validation Assay (FLuc Reporter) (AID 720573)
Outline: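 Neuronal cell line stably carrying FLuc/NLuc coincidence reporter under Parkin promoter; cells plated 24 h, then compounds added in 7-point dose response for 24 h at 37 C. FLuc luminescence read; normalized to DMSO and positive control (100%).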

[6] = target: T1, Hexokinase-4 (Homo sapiens) + Glucokinase regulatory protein (Homo sapiens) (UniProt P35557+Q14397); assay: qHTS assay for inhibitors of recombinant human GCK-GKRP interaction: Diaphorase-coupled assay (AID 743205)
T1 sequence (P35557 whole entry, looked up): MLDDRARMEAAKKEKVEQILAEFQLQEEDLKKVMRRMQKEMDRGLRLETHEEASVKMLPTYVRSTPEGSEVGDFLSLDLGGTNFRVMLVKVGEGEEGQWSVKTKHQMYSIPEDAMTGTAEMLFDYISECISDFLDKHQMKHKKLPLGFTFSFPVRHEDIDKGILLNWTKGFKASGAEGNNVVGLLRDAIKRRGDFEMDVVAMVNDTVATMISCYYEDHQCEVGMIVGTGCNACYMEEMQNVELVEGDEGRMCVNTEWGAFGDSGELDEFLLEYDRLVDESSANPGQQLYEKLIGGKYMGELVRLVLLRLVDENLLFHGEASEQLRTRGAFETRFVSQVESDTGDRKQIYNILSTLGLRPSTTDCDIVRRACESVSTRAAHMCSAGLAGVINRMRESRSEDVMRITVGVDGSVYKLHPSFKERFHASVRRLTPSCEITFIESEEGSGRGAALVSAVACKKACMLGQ
T1 sequence (Q14397 whole entry, looked up): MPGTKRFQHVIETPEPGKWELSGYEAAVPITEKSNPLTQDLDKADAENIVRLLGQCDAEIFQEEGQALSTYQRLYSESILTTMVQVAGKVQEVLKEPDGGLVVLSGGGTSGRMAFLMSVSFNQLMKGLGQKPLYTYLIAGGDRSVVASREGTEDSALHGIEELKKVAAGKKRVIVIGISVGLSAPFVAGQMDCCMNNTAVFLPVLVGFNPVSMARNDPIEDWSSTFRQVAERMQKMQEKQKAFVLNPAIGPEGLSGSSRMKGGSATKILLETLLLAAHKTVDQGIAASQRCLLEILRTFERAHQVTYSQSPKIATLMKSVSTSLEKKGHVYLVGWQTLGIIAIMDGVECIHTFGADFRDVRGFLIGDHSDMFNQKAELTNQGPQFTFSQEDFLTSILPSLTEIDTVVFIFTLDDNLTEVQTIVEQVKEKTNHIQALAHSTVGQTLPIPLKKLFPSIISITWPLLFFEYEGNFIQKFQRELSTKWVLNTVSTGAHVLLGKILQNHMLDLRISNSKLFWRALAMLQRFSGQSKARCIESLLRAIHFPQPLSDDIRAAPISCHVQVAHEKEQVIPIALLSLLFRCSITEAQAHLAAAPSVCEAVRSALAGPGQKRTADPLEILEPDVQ
Outline: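 GST-GCK (10 nM) with FLAG-GKRP (10 nM), 5 mM glucose and 0.4 mM ATP in pH 7.6 Hepes; compounds preincubated 20 min with substrate. G6PDH/diaphorase coupling converts resazurin to resorufin, read kinetically (ex 525/em 590 nm) for 30 min.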

[7] = target: T1, Hexokinase-4 (Homo sapiens) + Glucokinase regulatory protein (Homo sapiens); assay: qHTS assay for inhibitors of recombinant human GCK-GKRP interaction: ADP-Glo assay (AID 743206)
Outline: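 GST-GCK and FLAG-GKRP (15 nM each in the dispensed mix, with 2 uM S6P) react with 0.4 mM ATP and 5 mM glucose (final) in Hepes pH 7.6 for 60 min at room temperature. ADP is measured by ADP-Glo luminescence.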

[8] = Natriuretic polypeptide receptor (hNpr1) antagonism - Pilot counterscreen GloSensor control cell line (AID 1347045; calls by dose curve)
Outline: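 HEK293 cells carrying the GloSensor cGMP sensor (GIP/pGS-40F) were loaded with 2% GloSensor reagent for 2 h, exposed to compounds for 30 min, and then stimulated with 50 uM sodium nitroprusside for 20 min at room temperature.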

[9] = target: Atrial natriuretic peptide receptor 1 (Homo sapiens) (UniProt P16066); assay: Natriuretic polypeptide receptor (hNpr1) antagonism - Pilot screen (AID 1347049; calls by dose curve;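 note: agonist-evoked cGMP luminescence read 20 min after hNppA addition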)
Chain of Atrial natriuretic peptide receptor 1 (Homo sapiens) (P16066 whole entry, looked up): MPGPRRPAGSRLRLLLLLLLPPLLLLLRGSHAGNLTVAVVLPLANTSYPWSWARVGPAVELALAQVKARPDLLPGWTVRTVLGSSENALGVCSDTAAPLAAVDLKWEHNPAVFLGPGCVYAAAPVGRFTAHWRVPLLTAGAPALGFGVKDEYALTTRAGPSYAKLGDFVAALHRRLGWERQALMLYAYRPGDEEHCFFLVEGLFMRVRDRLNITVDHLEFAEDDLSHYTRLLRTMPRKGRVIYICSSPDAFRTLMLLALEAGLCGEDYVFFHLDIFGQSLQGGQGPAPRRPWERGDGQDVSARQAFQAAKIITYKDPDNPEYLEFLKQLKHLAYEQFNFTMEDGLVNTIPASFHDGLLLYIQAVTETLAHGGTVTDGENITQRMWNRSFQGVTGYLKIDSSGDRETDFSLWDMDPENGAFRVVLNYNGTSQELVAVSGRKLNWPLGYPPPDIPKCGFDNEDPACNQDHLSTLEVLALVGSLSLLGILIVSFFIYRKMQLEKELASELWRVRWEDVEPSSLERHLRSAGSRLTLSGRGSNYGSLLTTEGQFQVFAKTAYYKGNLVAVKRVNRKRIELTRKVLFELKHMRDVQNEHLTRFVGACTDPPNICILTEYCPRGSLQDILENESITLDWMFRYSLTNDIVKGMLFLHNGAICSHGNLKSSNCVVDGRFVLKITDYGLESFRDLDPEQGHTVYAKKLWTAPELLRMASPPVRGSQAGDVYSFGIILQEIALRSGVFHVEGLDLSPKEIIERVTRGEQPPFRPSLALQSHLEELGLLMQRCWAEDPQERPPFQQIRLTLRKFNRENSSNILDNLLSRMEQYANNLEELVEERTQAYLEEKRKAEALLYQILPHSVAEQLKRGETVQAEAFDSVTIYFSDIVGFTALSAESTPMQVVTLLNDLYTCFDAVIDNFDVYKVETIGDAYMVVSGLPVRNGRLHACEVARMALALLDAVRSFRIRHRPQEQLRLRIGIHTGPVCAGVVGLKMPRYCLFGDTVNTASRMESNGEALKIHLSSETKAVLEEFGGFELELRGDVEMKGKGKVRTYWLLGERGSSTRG
Outline: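 Readout is cGMP-driven firefly luciferase luminescence in HEK293 cells carrying hNpr1 and a PDE5-domain GloSensor, read before and 20 min after 0.1 nM hNppA stimulation. Cells had 2% substrate reagent for 2 h and test compound for 30 min.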

[10] = target: T2, Tyrosine-protein phosphatase non-receptor type substrate 1 (Homo sapiens) + Leukocyte surface antigen CD47 (Homo sapiens) (UniProt P78324+Q08722); assay: CD47-SIRPalpha protein protein interaction - LANCE assay qHTS validation (AID 1347057; active = well fitted curve in the direction sought with a large enough effect in the signal ratio, with a control signal flat, not every such curve was filed as active; the % refers to the signal ratio)
T2 sequence (P78324 whole entry, looked up): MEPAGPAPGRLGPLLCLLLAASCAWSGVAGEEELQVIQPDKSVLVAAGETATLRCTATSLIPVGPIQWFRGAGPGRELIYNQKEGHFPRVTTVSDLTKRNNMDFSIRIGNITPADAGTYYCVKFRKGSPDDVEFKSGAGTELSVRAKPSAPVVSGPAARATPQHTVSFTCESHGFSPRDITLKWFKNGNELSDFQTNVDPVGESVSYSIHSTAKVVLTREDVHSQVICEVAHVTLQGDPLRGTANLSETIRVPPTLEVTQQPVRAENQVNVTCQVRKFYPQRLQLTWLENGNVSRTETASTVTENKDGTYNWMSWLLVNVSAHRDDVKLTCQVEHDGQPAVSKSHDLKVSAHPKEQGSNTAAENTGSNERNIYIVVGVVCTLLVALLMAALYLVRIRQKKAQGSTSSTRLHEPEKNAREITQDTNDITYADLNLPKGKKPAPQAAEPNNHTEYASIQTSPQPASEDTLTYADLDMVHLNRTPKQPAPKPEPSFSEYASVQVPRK
T2 sequence (Q08722 whole entry, looked up): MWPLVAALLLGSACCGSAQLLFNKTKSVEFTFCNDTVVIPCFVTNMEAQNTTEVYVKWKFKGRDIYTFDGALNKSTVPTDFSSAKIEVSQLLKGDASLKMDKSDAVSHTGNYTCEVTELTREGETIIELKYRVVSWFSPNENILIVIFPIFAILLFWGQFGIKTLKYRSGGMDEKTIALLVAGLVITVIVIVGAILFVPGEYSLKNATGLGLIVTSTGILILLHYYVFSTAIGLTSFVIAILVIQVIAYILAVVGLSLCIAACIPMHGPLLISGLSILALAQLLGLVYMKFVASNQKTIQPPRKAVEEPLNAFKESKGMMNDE
Outline: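 First, His-tagged CD47 and Eu-labelled anti-His antibody met the compound for 30 min; next, site-specifically biotinylated SIRPalpha was added for 30 min; finally streptavidin-APC was added before reading the TR-FRET ratio.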

[11] = target: T2, Tyrosine-protein phosphatase non-receptor type substrate 1 (Homo sapiens) + Leukocyte surface antigen CD47 (Homo sapiens); assay: CD47-SIRPalpha protein protein interaction - HTRF assay qHTS validation (AID 1347058; active = well fitted curve in the direction sought with a large enough effect in the signal ratio, not every such curve was filed as active; the % refers to the signal ratio;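 note: recombinant soluble extracellular CD47 with His tag and biotinylated SIRPalpha domains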)
Outline: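 TR-FRET read (Ch1/Ch2 ratio) of soluble extracellular CD47 and Avi-biotinylated SIRPalpha domains in PBS pH 7.4 with 0.05% IGEPAL; 7-point compound titration. Sequential 30 min room-temperature steps; non-biotinylated SIRPalpha as control inhibitor.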

[12] = target: T2, Tyrosine-protein phosphatase non-receptor type substrate 1 (Homo sapiens) + Leukocyte surface antigen CD47 (Homo sapiens); assay: CD47-SIRPalpha protein protein interaction - Alpha assay qHTS validation (AID 1347059);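 note: bead proximity luminescence from CD47 binding SIRPalpha after compound preincubation with SIRPalpha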
Outline: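 Binding is measured by AlphaScreen proximity: Ni-NTA acceptor beads capture His-CD47, streptavidin donor beads capture biotin-SIRPalpha. Each of three additions (SIRPalpha with compound, CD47, beads) incubates 30 min at room temperature protected from light.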

[13] = target: Parathyroid hormone/parathyroid hormone-related peptide receptor (Homo sapiens) (UniProt Q03431); assay: qHTS for PTHR1 Agonists: Optimization Screen against the NCGC LOPAC library (AID 1347079);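 note: GloSensor cAMP luminescence in HEK-293 GP2 cells expressing human PTHR1 with IBMX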
Outline: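 Compounds were tested across a qHTS titration. PTHR1-expressing GP2 cells report cAMP rises via GloSensor luminescence after 1 hr compound exposure at 37C with IBMX present.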

[14] = target: N-terminal Xaa-Pro-Lys N-methyltransferase 1 (Homo sapiens) (UniProt Q9BV86); assay: qHTS Assay for Inhibitors of N-terminal methyltransferase 1 (NTMT1): LOPAC validation of the NTMT1 SAHH-coupled ThioGlo3 Assay (AID 1347143);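 note: SAH from peptide methylation measured as thiol fluorescence via SAHH coupling and ThioGlo3; potency is the fitted concentration of half-maximal effect; nearly all actives have a fitted effect of over 70% in size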
Outline: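 Inhibition of NTMT1 methylation of peptide SPKRIA is followed by converting SAH with SAHH and labelling the released thiol with ThioGlo3. Plates are read at 340/450nm before and 30 min after reagent addition, both at room temperature.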

[15] = qHTS to identify inhibitors of the type 1 interferon - major histocompatibility complex class I in skeletal muscle: primary screen against the NCATS LOPAC collection (AID 1347405);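 note: lytic HiBiT luminescence reporting HLA-B protein level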
Outline: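 Immortalized human C25cl48 myoblasts with HiBiT knocked into endogenous HLA-B*08:01 were stimulated with 4.0 ng/ml IFN-beta and given compounds in a 7-point, 1:4.3 titration from 46 uM final; after 24 hrs, lytic HiBiT luminescence was read.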

[16] = qHTS for inhibitors of adenylyl cyclases using a fission yeast platform: a pilot screen against the NCATS LOPAC library (AID 1347410)
Outline: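 S. pombe CHP2027 (AC9-GNAS-PDE4D2) carrying a PKA-repressed fbp1-GFP reporter was exposed to LOPAC compounds (final up to 57 µM) for 18 h at 30C in the dark, in EMM with histidine, lysine and uracil; GFP gain-of-signal read by laser scanning cytometry.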

[17] = Validation qHTS assay for inhibitors of Activation Induced Cytidine Deaminase (AID): UDG Counterscreen signal (AID 1347427)
Outline: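 Counterscreen read of UDG activity (2 U/mL, 4/3x) in the FRET deamination format with AID (1 uM, 4/3x), DJC20/DJC23 substrates (250 nM, 4x), 4 h at room temperature. NaOH stop, fluorescence at 560 ex/665 em.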

[18] = target: Single-stranded DNA cytosine deaminase (Homo sapiens) (UniProt Q9GZX7); assay: Validation qHTS assay for inhibitors of Activation Induced Cytidine Deaminase (AID): AID signal (AID 1347429)
Chain of Single-stranded DNA cytosine deaminase (Homo sapiens) (Q9GZX7 whole entry, looked up): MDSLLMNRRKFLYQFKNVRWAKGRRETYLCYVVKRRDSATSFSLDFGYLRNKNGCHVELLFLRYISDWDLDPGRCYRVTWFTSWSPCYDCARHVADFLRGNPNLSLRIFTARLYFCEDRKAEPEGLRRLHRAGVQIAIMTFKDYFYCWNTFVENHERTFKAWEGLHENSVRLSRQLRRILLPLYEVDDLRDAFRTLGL
Outline: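 AID and UDG were combined and compounds added at final up to 114 uM, then DJC20/DJC23 FRET substrate was added for 4 hr at room temperature. NaOH was then added for 30 min before fluorescence was read at 540/590 nm.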

[19] = target: Calcium and integrin-binding protein 1 (Homo sapiens) (UniProt Q99828); assay: Validation qHTS for Identification of Calcium Integrin Binding protein 1 (CIB1) Competitor (AID 1508618)
Chain of Calcium and integrin-binding protein 1 (Homo sapiens) (Q99828 whole entry, looked up): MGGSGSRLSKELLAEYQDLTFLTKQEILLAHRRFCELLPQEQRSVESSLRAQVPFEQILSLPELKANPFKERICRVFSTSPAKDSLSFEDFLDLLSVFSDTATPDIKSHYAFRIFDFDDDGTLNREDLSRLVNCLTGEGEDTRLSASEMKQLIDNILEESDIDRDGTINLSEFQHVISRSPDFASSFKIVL
Outline: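 CIB1-GST (1 uM final) in 5 mM HEPES pH 7.4, 125 mM NaCl, 5 mM CaCl2, 0.01% Tween20 was preincubated 15 min at room temperature with compound (up to 114 uM), then FITC-alphaIIb peptide (100 nM) added for 15 min; fluorescence polarization read.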

[20] = Primary qHTS for small molecule stabilizers of the endoplasmic reticulum resident proteome: Secreted ER Calcium Modulated Protein (SERCaMP) assay (AID 1508630)
Outline: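 GLuc-SERCaMP-expressing SH-SY5Y cells, pretreated 16 h with compound, are challenged with thapsigargin to empty ER calcium stores; after 4 h, coelenterazine is added directly to the medium and luminescence is imaged.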

Papain (Carica papaya) = Papain (Carica papaya) (UniProt P00784); assay: Primary qHTS assay for inhibitors of the protease papain (AID 1645873);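 note: papain turnover of Z-FR-AMC read as the AMC fluorescence gain over 10 min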
[21] = target: Catechol O-methyltransferase (Homo sapiens) (UniProt P21964); assay: Confirmatory Screen for Target Class Profiling of Small Molecule Inhibitors of Methyltransferases (AID 1745852; calls by dose curve); conditions: MTase-Glo luminescence, SAH detection, recombinant enzyme; measured here: COMT max response; stronger effect = lower value
[22] = target: Guanidinoacetate N-methyltransferase (Homo sapiens) (UniProt Q14353); assay: as above; conditions: activity change, negative = inhibition: at 57.3 µM (top of the series) unless noted
[23] = target: Nicotinamide N-methyltransferase (Homo sapiens) (UniProt P40261); assay: as above; conditions: MTase-Glo luminescence, SAH detection, recombinant enzyme; measured here: NNMT max response; stronger effect = lower value
Chain of Nicotinamide N-methyltransferase (Homo sapiens) (P40261 whole entry, looked up): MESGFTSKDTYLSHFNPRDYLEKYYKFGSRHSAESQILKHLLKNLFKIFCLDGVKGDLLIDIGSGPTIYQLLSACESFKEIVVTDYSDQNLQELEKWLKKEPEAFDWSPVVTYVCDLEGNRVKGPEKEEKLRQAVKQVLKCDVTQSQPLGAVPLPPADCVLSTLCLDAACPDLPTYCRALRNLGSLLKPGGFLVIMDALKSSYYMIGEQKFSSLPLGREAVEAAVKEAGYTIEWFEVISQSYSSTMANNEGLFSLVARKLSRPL

[24] = target: Phenylethanolamine N-methyltransferase (Homo sapiens) (UniProt P11086); assay: as above; conditions: MTase-Glo luminescence, SAH detection, recombinant enzyme; measured here: PNMT max response; stronger effect = lower value
Chain of Phenylethanolamine N-methyltransferase (Homo sapiens) (P11086 whole entry, looked up): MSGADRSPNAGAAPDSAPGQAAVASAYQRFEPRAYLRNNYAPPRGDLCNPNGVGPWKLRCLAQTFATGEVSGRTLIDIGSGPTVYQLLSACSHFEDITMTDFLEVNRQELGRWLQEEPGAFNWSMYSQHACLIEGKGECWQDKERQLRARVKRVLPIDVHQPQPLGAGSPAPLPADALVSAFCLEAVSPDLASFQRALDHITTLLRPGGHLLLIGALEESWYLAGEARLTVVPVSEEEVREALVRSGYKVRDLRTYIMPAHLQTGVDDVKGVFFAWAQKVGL

[25] = target: Metallo-beta-lactamase type 2 (Klebsiella pneumoniae) (UniProt C7C422); assay: qHTS to identify inhibitors of the New Delhi Metallo-beta-lactamase (NDM): assay validation screen against the NCATS LOPAC Collection (AID 1794843);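 note: nitrocefin turnover by NDM-1 measured as 485 nm absorbance at plateau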
Chain of Metallo-beta-lactamase type 2 (Klebsiella pneumoniae) (C7C422 whole entry, looked up): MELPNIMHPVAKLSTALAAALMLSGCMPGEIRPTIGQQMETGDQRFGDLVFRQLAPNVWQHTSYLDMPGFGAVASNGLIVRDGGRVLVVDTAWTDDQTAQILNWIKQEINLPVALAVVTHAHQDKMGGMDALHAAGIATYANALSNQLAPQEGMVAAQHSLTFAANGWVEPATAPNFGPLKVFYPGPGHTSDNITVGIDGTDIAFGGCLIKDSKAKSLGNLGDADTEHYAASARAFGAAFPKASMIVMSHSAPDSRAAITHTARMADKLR
Outline: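 NDM-1 at 2 nM final in 50 mM HEPES pH 7.0 with 1 uM ZnSO4 and 0.01% Tween20 was preincubated with library compounds in DMSO. Nitrocefin (50 uM stock) was then added, and absorbance at 485 nm was read at the kinetic plateau.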

[26] = target: Glutathione peroxidase 1 (Homo sapiens) (UniProt P07203); assay: Primary qHTS Assay for Inhibitors of Recombinant Selenoprotein Glutathione Peroxidase 1 (GPX1) (AID 1845191); note: nearly all actives have a fitted effect of over 65% in size
Chain of Glutathione peroxidase 1 (Homo sapiens) (P07203 whole entry, looked up): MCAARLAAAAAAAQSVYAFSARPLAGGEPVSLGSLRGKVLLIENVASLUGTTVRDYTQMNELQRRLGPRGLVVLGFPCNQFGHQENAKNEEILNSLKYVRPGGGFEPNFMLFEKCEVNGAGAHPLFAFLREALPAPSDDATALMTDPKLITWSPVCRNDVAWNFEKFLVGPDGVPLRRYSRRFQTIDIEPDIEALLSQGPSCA
Outline: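 10 nM GPX1 + cpd, 30 min RT; start w/ 1 mM GSH, 0.5 mM cumene hydroperoxide, 0.5 mM NADPH, 100 nM GR, 0.01% BSA; buffer 50 mM Tris-HCl pH 7.5, 2 mM EDTA, 150 mM NaCl; Fl 340/450, 0 & 15 min.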

[27] = target: Phospholipid hydroperoxide glutathione peroxidase GPX4 (Homo sapiens) (UniProt P36969); assay: Primary qHTS Assay for Inhibitors of Recombinant Selenoprotein Glutathione Peroxidase 4 (GPX4) (AID 1845192); conditions: outcome: dose series up to 50 µM unless noted; note: nearly all actives have a fitted effect of over 65% in size
Outline: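 NADPH consumption, followed by fluorescence at 340/450 nm between 0 and 15 min, reports GPX4 activity via coupled glutathione reductase (100 nM). Enzyme 200 nM was pre-exposed to compound 30 min; 0.5 mM cumene hydroperoxide and 1 mM GSH served as substrates.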

CN1C2CCCC1CC(NC(=O)c1nn(C)c3ccccc13)C2 (stereo not drawn)
1.32%: activity [21]
active: Potency [14] 56.2 µM
0.961%: activity [23]
4.07%: activity [24]
5.2%: activity change, negative = inhibition [22]
inactive: outcome [1] | Potency [2] | outcome [3] | outcome [4] | Potency [5] | outcome [6] | outcome [7] | Potency [8] | Potency [9] | outcome [10] | outcome [11] | Potency [12] | outcome [13] | Potency [15] | outcome [16] | outcome [17] | Potency [18] | outcome [19] | Potency [20] | Potency (Papain (Carica papaya)) | Potency [25] | Potency [26] | Potency [27]
